Assay [1] is described as follows: qHTS profiling of the MIPE4 collection as inhibitors of Plasmodium falciparum (DD2) proliferation (AID 743345; call rule not given here). The conditions noted are these: P. falciparum Dd2 in erythrocytes, SYBR Green DNA, 72 h; at 28.5 µM (top of the series) unless noted. A digest of the protocol:
(§1)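 Parasite DNA was quantified by SYBR Green I fluorescence (ex 485, em 535 nm) after overnight lysis in saponin/Triton buffer at room temperature. Cultures at 0.3% parasitemia and 2.5% hematocrit were first exposed to compound for 72 h at 37 C; signals were normalised to artemisinin (0.29 uM) and vehicle wells.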
In general terms: qHTS replaces the single test concentration by a dilution series.

Assay [2] can be described thus: qHTS profiling of the MIPE4 collection as inhibitors of Plasmodium falciparum (DD2) proliferation (Rep 2) (AID 743346; call rule not given here). The conditions noted are these: P. falciparum Dd2 in erythrocytes, SYBR Green DNA, 72 h; at 28.5 µM (top of the series) unless noted. A digest of the protocol: as §1
Assay [3] is described as follows: qHTS profiling of the MIPE4 collection as inhibitors of Plasmodium falciparum (HB3) proliferation (AID 743347; call rule not given here;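 note: plate controls were DMSO vehicle wells for no effect and artemisinin wells for full effect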). The conditions noted are these: P. falciparum HB3 in erythrocytes, SYBR Green DNA, 72 h; at 28.5 µM (top of the series) unless noted. In a few lines:
as §1

A short description of assay [4]: High-throughput drug toxicity screening in the BPDCN cell line Gen2.2 (AID 1224824; call rule not given here;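 note: cells exposed to compounds for 48 h before reading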). The following applies: Gen2.2 BPDCN cells; at 45.8 µM (top of the series) unless noted. A digest of the protocol: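 CellTiter-Glo luminescence after 48 h compound exposure of Gen2.2 cells; percent activity set with DMSO as 100% and bortezomib (9.2 uM final) as 0%. Cells seeded at 500 per well, RPMI + 10% FBS, 37 °C.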

Assay [5] in a line: High-throughput drug toxicity screening in the BPDCN cell line Cal-1 (AID 1224825; call rule not given here). The conditions noted are these: Cal-1 BPDCN cell viability, qHTS; at 45.8 µM (top of the series) unless noted. In a few lines: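 Viability of the BPDCN line Cal-1 is measured as ATP-based luminescence (CellTiter-Glo) following 48 h incubation with compounds. Percent activity uses DMSO-treated wells as 100% and 9.2 uM bortezomib as 0%.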

A short description of assay [6]: qHTS assay for measurement of the activity of small molecule inhibitors on Zika virus induced Caspase-3 activity in human iPSC derived neural progenitor cells (hNPCs) (AID 1224857). Note: % of control where 0% means no effect; nearly all actives have a fitted effect of over 65% in size. A digest of the protocol: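 Caspase-3/7 induction by a 6-hour ZIKV infection was quantified with a luminescent Caspase-Glo 3/7 reagent incubated 30 minutes at room temperature. Compounds were preincubated with hNPCs for 1 hour; inhibition was calculated against uninfected and infected control wells.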

Assay [7] can be described thus: qHTS assay for measurement of the activity of small molecule inhibitors on Zika virus induced Caspase-3 activity in human astrocytoma cells (AID 1224859).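 Note: plate controls were ZIKV-infected untreated cells for no effect and uninfected cells for full effect.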 A digest of the protocol:
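In SNB-19 cells plated at 250 cells/well and grown 16-20 h, compounds were applied 1 h before ZIKV (2 FFU/cell). Six hours later caspase-3/7 luminescence was recorded.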

Assay [8] is described as follows: qHTS Screen of the MIPE 4.0 Collection Against Ewings Sarcoma (RDES) (AID 1259252). Note: nearly all actives have a fitted effect of over 35% in size. Note: potency is the fitted concentration of half-maximal effect. A digest of the protocol: (§2)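 Compound titrations go onto adherent log-phase cells 4 h after seeding, incubate 48 h at 37C, then CellTiter-Glo luminescence reports viability relative to DMSO and cell-free controls.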
The nature of assay [9]: qHTS Screen of the MIPE 4.0 Collection Against Ewings Sarcoma (TC71) (AID 1259253). Note: nearly all actives have a fitted effect of over 40% in size. Note: potency is the fitted concentration of half-maximal effect. In a few lines:
as §2

Assay [10] can be described thus: qHTS Screen of the MIPE 4.0 Collection Against Ewings Sarcoma (EW8) (AID 1259255).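 For viability: 100% = DMSO-treated cells and 0% = medium-only wells without cells.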 Note: nearly all actives have a fitted effect of over 35% in size. Note: potency is the fitted concentration of half-maximal effect. A digest of the protocol:
as §2

Results filed as inconclusive are left out. Calls of active or inactive are those of the source. Unless noted, calls come from the whole dose curve; as a rule, active = well fitted inhibition curve with a large enough effect; inconclusive = small, poorly fitted or top-dose-only effect; inactive = no such curve, though single readings can be large or run the other way.

In turn, `COc1ccc2c(c1OC)C(=O)OC2[C@H]1c2c(cc3c(c2OC)OCO3)CCN1C` (stereo not given in full) yielded a parasite growth remaining, % of DMSO control (lower = more inhibition) in [1] of 20.7%. Besides, in assay [2], the parasite growth, % of control (lower = inhibition) turned out to be 20.6%. The growth, % of control in assay [3] was found to be 16.4%. The cell viability, % of control (lower = more cytotoxic) in [4] came to 24.5%. For the same molecule, the viability (% of control) in [5] came out at 8.98%. The Potency result in assay [6] and in assay [7] was “inactive” in each case. Besides, the Potency in assay [8] is 93.5 nM (active); in [9] it was 235 nM (active); in [10], 52.6 nM (active).

As for `c1cncc(CN2CCC(n3ncc4c(N5CCOCC5)nc(-c5ccc6[nH]ccc6c5)nc43)CC2)c1`, the parasite growth remaining, % of DMSO control (lower = more inhibition) in assay [1] amounted to 6.76%. In addition, the parasite growth, % of control (lower = inhibition) in [2] was found to be 18.3%. Also, in assay [3], the growth, % of control turned out to be 8.55%. Besides, the cell viability, % of control (lower = more cytotoxic) in assay [4] turned out to be 12.4%. For the same molecule, in [5], the viability (% of control) is 9.02%. For the same molecule, the Potency result in [6] and in [7] was “inactive” in each case. Moreover, the Potency in assay [8] was 13200 nM (active); in assay [9], 13200 nM (active); in assay [10] it was 6620 nM (active).

`COc1cc([C@@H]2c3cc4c(cc3[C@@H](O[C@@H]3O[C@@H]5CO[C@@H](c6cccs6)O[C@@H]5[C@H](O)[C@@H]3O)[C@H]3COC(=O)[C@H]23)OCO4)cc(OC)c1O` showed a parasite growth remaining, % of DMSO control (lower = more inhibition) in [1] of 8.04%. For the same molecule, the parasite growth, % of control (lower = inhibition) in assay [2] was determined as 9.32%. The growth, % of control in assay [3] was found to be 5.8%. Also, in assay [4], the cell viability, % of control (lower = more cytotoxic) was 27.7%. Further, the viability (% of control) in [5] was 5.23%. Also, the Potency result in assay [6] and in assay [7] was “inactive” throughout. The Potency is 264 nM (active) in [8], 148 nM (active) in [9] and 29.6 nM (active) in [10].

`O=C(NNC(=O)c1ccc(CNS(=O)(=O)c2ccc(F)c(Cl)c2)cc1)c1ccccc1` came in with a parasite growth remaining, % of DMSO control (lower = more inhibition) in assay [1] of 87.9%. The parasite growth, % of control (lower = inhibition) in assay [2] was 100%. For the same molecule, the growth, % of control in assay [3] amounted to 588%. In assay [4], the cell viability, % of control (lower = more cytotoxic) turned out to be 143%. For the same molecule, the viability (% of control) in [5] worked out at 116%. Further, the Potency result in assay [6], in [7], in assay [8], in [9] and in assay [10] was “inactive” throughout.

In [1], `O=C1NC(=O)[C@@H](c2cn3c4c(cccc24)CCC3)[C@H]1c1c[nH]c2ccccc12` yielded a parasite growth remaining, % of DMSO control (lower = more inhibition) of 94.8%. Also, in [2], the parasite growth, % of control (lower = inhibition) was 86.1%. The growth, % of control in assay [3] came out at 60.4%. For the same molecule, the cell viability, % of control (lower = more cytotoxic) in assay [4] came to 4.68%. The viability (% of control) in assay [5] is 14.9%. Also, the Potency entry in [6] and in assay [7] was “inactive” throughout. For the same molecule, the figures for the Potency in assay [8], in assay [9] and in assay [10] were 296 nM (active), 526 nM (active) and 235 nM (active), respectively.

With `C[C@@H]1[C@H](C)CC[C@]2(C(=O)O)CC[C@]3(C)C(=CC[C@@H]4[C@@]5(C)C[C@@H](O)[C@H](O)[C@@](C)(CO)[C@H]5CC[C@]43C)[C@@H]12`, the parasite growth remaining, % of DMSO control (lower = more inhibition) in assay [1] is 90.5%. The parasite growth, % of control (lower = inhibition) in assay [2] came out at 52.5%. Further, in [3], the growth, % of control worked out at 43.6%. In addition, the cell viability, % of control (lower = more cytotoxic) in [4] turned out to be 106%. Besides, the viability (% of control) in [5] turned out to be 122%. For the same molecule, the Potency entry in [6], in [7], in [8], in [9] and in [10] was “inactive” in each case.

Consider `CCOC(=O)[C@@H](N)Cc1ccc(-c2cc(O[C@H](c3ccc(Cl)cc3-n3ccc(C)n3)C(F)(F)F)nc(N)n2)cc1`, for which, in assay [1], the parasite growth remaining, % of DMSO control (lower = more inhibition) amounted to 28.1%. Besides, the parasite growth, % of control (lower = inhibition) in assay [2] worked out at 43.9%. Besides, in [3], the growth, % of control was found to be 15.8%. In addition, the cell viability, % of control (lower = more cytotoxic) in assay [4] was 10.1%. Further, the viability (% of control) in assay [5] is 16.2%. The Potency entry in assay [6] and in assay [7] was “inactive” in each case. For the same molecule, the figures for the Potency in assay [8], in assay [9] and in [10] were 26400 nM (active), 23500 nM (active) and 26400 nM (active), respectively.

Take `Cn1cc(C[C@@H](N)C(=O)O)c2ccccc21`: in assay [1], the parasite growth remaining, % of DMSO control (lower = more inhibition) turned out to be 82.7% [at 9.64 µM]. In addition, in assay [2], the parasite growth, % of control (lower = inhibition) was 107% [at 9.64 µM]. Besides, in [3], the growth, % of control turned out to be 98.8% [at 9.64 µM]. Also, the cell viability, % of control (lower = more cytotoxic) in assay [4] came out at 152% [at 23.2 µM]. The viability (% of control) in assay [5] worked out at 126% [at 23.2 µM]. Moreover, the Potency entry in assay [6], in assay [7], in [8], in assay [9] and in [10] was “inactive” throughout.

For the origin of these results see PubChem BioAssay (NCATS).
